A number with no mark means an inactive call. Inconclusive results are not listed. A call without a number means that no potency is given here. The source made the active and inactive calls. The call rests on the fitted dose curve; in most records, active means well fitted curve in the direction sought with a large enough effect in the repeat runs; inconclusive means weak or mixed curves; inactive means no such curve, though single readings can be large; an effect the other way counts as inactive or inconclusive.
Columns and labels:
[1] = qHTS RealTime-Glo MT Cell Viability Assay in HEK293 cells - 40 hour (AID 1224874); conditions: RealTime-Glo luminescence; max response: stronger effect = lower value; further: nearly all actives have a fitted effect of over 50% in size; further: potency means the concentration at half of the fitted maximal effect
Method in brief: (§1)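 HEK293 + NanoLuc + prosubstrate, 600 cells/well; 5 h, 37 C/5% CO2; compound 23 nL in DMSO by pintool; 37 C; luminescence read at 0, 8, 16, 24, 32 and 40 h time points.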

[2] = A CellTox Green Cytotoxicity Assay to monitor cytotoxicity in HEK293 cells - 24 hour (AID 1224875); further: nearly all actives have a fitted effect of over 45% in size; further: potency means the concentration at half of the fitted maximal effect; on activity change: series mostly up to about 77 µM
Method in brief: (§2)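 Tox21 screen in HEK293: membrane-impermeant cyanine dye fluoresces on binding dead-cell DNA; compound pinned 5 h post-seeding, plates held at 37 C, signal read repeatedly through 40 h.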

[3] = A CellTox Green Cytotoxicity Assay to monitor cytotoxicity in HepG2 cells - 16 hour (AID 1224876); further: nearly all actives have a fitted effect of over 45% in size; further: potency means the concentration at half of the fitted maximal effect
Method in brief: (§3)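 Measurements at 0, 8, 16, 24, 32 and 40 h of treatment captured CellTox Green fluorescence in HepG2 cells that had been co-plated with reagent and preincubated 5 h at 37 C/5% CO2.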

[4] = qHTS RealTime-Glo MT Cell Viability Assay in HepG2 cells - 32 hour (AID 1224877); further: nearly all actives have a fitted effect of over 55% in size; further: potency means the concentration at half of the fitted maximal effect
Method in brief: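 Luminescence read-out: viable HepG2 cells reduce a prosubstrate to a NanoLuc substrate, giving a signal proportional to live cell number. Reads taken at 0, 8, 16, 24, 32 and 40 h of compound exposure at 37 C.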

[5] = A CellTox Green Cytotoxicity Assay to monitor cytotoxicity in HepG2 cells - 24 hour (AID 1224878); further: nearly all actives have a fitted effect of over 45% in size; further: potency means the concentration at half of the fitted maximal effect
Method in brief: as §3

[6] = A CellTox Green Cytotoxicity Assay to monitor cytotoxicity in HepG2 cells - 40 hour (AID 1224879); further: nearly all actives have a fitted effect of over 40% in size; further: potency means the concentration at half of the fitted maximal effect
Method in brief: as §3

[7] = qHTS RealTime-Glo MT Cell Viability Assay in HEK293 cells - 0 hour (AID 1224880); further: top concentration of the series differs between compounds; nearly all actives have a fitted effect of over 45% in size
Method in brief: as §1

[8] = A CellTox Green Cytotoxicity Assay to monitor cytotoxicity in HEK293 cells - 32 hour (AID 1224881); further: nearly all actives have a fitted effect of over 40% in size; further: potency means the concentration at half of the fitted maximal effect
Method in brief: as §2

[9] = A CellTox Green Cytotoxicity Assay to monitor cytotoxicity in HepG2 cells - 0 hour (AID 1224882); further: nearly all actives have a fitted effect of over 35% in size; further: potency means the concentration at half of the fitted maximal effect
Method in brief: as §3

[10] = A CellTox Green Cytotoxicity Assay to monitor cytotoxicity in HepG2 cells - 32 hour (AID 1224883); further: nearly all actives have a fitted effect of over 50% in size; further: potency means the concentration at half of the fitted maximal effect
Method in brief: as §3

For `CC(=O)Oc1ccc(C2(c3ccc(OC(C)=O)cc3)C(=O)Nc3ccccc32)cc1`, the max response [1] was -6.95%, the Potency [2] was “inactive” and the Potency [3] was “inactive”. For the same molecule, the Potency [4] was “inactive”, the Potency [5] was “inactive” and the Potency [6] was “inactive”. For the same molecule, the Potency [7] was “inactive”, the Potency [8] was “inactive” and the Potency [9] was “inactive”. The Potency [10] was “inactive”.
For `CCCCCCCCCCCCCOP(=O)(O)O`, the max response [1] was -0.341%, the Potency [2] was “inactive” and the Potency [3] was “inactive”. For the same molecule, the Potency [4] was “inactive”, the Potency [5] was “inactive” and the Potency [6] was “inactive”. For the same molecule, the Potency [7] was “inactive”, the Potency [8] was “inactive” and the Potency [9] was “inactive”. For the same molecule, the Potency [10] was “inactive”.
For `CCNc1nc(NC(C)CC)nc(OC)n1` (configuration not stated), the max response [1] was -18.1%, the Potency [2] was “inactive” and the Potency [3] was “inactive”. For the same molecule, the Potency [4] was “inactive”, the Potency [5] was “inactive” and the Potency [6] was “inactive”. For the same molecule, the Potency [7] was “inactive”, the Potency [8] was “inactive” and the Potency [9] was “inactive”. The Potency [10] was “inactive”.
In the case of `Clc1ccccc1CN1CCc2sccc2C1`, the max response [1] is reported as -22.8%, the Potency [2] is reported as “inactive” and the Potency [3] is reported as “inactive”. The Potency [4] was “inactive”, the Potency [5] was “inactive” and the Potency [6] was “inactive”. For the same molecule, the Potency [7] was “inactive”, the Potency [8] was “inactive” and the Potency [9] was “inactive”. For the same molecule, the Potency [10] was “inactive”.
In the case of `SCCCCCCCCS`, the max response [1] is reported as 9.16%, the Potency [2] is reported as “inactive” and the Potency [3] is reported as 19.5 µM (active). The Potency [4] was “inactive”, the Potency [5] was 19.5 µM (active) and the Potency [6] was 19.5 µM (active). The Potency [7] was “inactive”, the Potency [8] was “inactive” and the Potency [9] was “inactive”. For the same molecule, the Potency [10] was 19.5 µM (active).
In the case of `O=C1OC(=O)c2ccc3c4c(ccc1c24)C(=O)OC3=O`, the max response [1] is reported as 0.327%, the Potency [2] is reported as “inactive” and the Potency [3] is reported as “inactive”. For the same molecule, the Potency [4] was “inactive”, the Potency [5] was “inactive” and the Potency [6] was “inactive”. For the same molecule, the Potency [7] was “inactive”, the Potency [8] was “inactive” and the Potency [9] was “inactive”. For the same molecule, the Potency [10] was “inactive”.
With `O[C@@H](c1cc(C(F)(F)F)nc2c(C(F)(F)F)cccc12)[C@H]1CCCCN1` the Potency [1] was 8.49 µM (active), the Potency [2] was 26.8 µM (active) and the Potency [3] was 23.9 µM (active). For the same molecule, the Potency [4] was 13.4 µM (active), the Potency [5] was 21.3 µM (active) and the Potency [6] was 15.1 µM (active). The Potency [7] was “inactive”, the Potency [8] was 23.9 µM (active) and the Potency [9] was “inactive”. For the same molecule, the Potency [10] was 19 µM (active).
For `CC(C)=CCCC(C)O` (configuration not stated), the max response [1] was 0.513%, the Potency [2] was “inactive” and the Potency [3] was “inactive”. For the same molecule, the Potency [4] was “inactive”, the Potency [5] was “inactive” and the Potency [6] was “inactive”. The Potency [7] was “inactive”, the Potency [8] was “inactive” and the Potency [9] was “inactive”. The Potency [10] was “inactive”.
For `CCCCCCCCCCCCCc1ccccc1`, the max response [1] was -7.71%, the Potency [2] was “inactive” and the Potency [3] was “inactive”. The Potency [4] was “inactive”, the Potency [5] was “inactive” and the Potency [6] was “inactive”. The Potency [7] was “inactive”, the Potency [8] was “inactive” and the Potency [9] was “inactive”. The Potency [10] was “inactive”.
For `C=CC(=C)CC/C=C(\C)CCC=C(C)C`, the max response [1] was -13.5%, the activity change [2] was 0.574% [at 15.8 µM, stronger effect = higher value] and the cytotoxicity increase [3] was 1.01% [at 15.8 µM]. It also gave an activity change, negative = cytotoxic [4] of -2.56% [at 15.8 µM], a cytotoxicity [5] of -0.282% [at 15.8 µM] and a cytotoxicity increase [6] of -0.316% [at 15.8 µM]. For the same molecule, the activity change, negative = cytotoxicity [7] was -0.65% [at 15.8 µM], the cytotoxicity increase [8] was 1.9% [at 15.8 µM] and the cytotoxicity [9] was -7.07% [at 15.8 µM]. For the same molecule, the cytotoxicity increase [10] was 2.06% [at 15.8 µM].
For `C=CC(C)C#N` (configuration not stated), the max response [1] was 11.1%, the Potency [2] was “inactive” and the Potency [3] was “inactive”. For the same molecule, the Potency [4] was “inactive”, the Potency [5] was “inactive” and the Potency [6] was “inactive”. The Potency [7] was “inactive”, the Potency [8] was “inactive” and the Potency [9] was “inactive”. The Potency [10] was “inactive”.
For `O=S(=O)(O)c1cc(S(=O)(=O)O)c2ccc3c(S(=O)(=O)O)cc(S(=O)(=O)O)c4ccc1c2c43`, the max response [1] was 2.05%, the activity change [2] was -0.396% [at 15.8 µM, stronger effect = higher value] and the cytotoxicity increase [3] was -4.69% [at 15.8 µM]. For the same molecule, the activity change, negative = cytotoxic [4] was 5.28% [at 15.8 µM], the cytotoxicity [5] was -8.46% [at 15.8 µM] and the cytotoxicity increase [6] was -11.4% [at 15.8 µM]. For the same molecule, the activity change, negative = cytotoxicity [7] was 3.1% [at 15.8 µM], the cytotoxicity increase [8] was -1.7% [at 15.8 µM] and the cytotoxicity [9] was -2.2% [at 15.8 µM]. The cytotoxicity increase [10] was -9.89% [at 15.8 µM].
In the case of `CCCC(O)C(O)CO` (configuration not stated), the max response [1] is reported as 4.32%, the Potency [2] is reported as “inactive” and the Potency [3] is reported as “inactive”. For the same molecule, the Potency [4] was “inactive”, the Potency [5] was “inactive” and the Potency [6] was “inactive”. For the same molecule, the Potency [7] was “inactive”, the Potency [8] was “inactive” and the Potency [9] was “inactive”. For the same molecule, the Potency [10] was “inactive”.
With `C=CC(C)(CCC=C(C)C)OC(=O)/C=C/c1ccccc1` (configuration not stated) the max response [1] was -2.78%, the Potency [2] was 27.5 µM (active) and the Potency [3] was 27.5 µM (active). The Potency [4] was “inactive”, the Potency [5] was 38.9 µM (active) and the Potency [6] was 43.6 µM (active). The Potency [7] was “inactive”, the Potency [8] was 38.9 µM (active) and the Potency [9] was 27.5 µM (active). The Potency [10] was 43.6 µM (active).
With `CCCCCCS` the max response [1] was 6.5%, the Potency [2] was “inactive” and the Potency [3] was “inactive”. For the same molecule, the Potency [4] was “inactive”, the Potency [5] was “inactive” and the Potency [6] was “inactive”. For the same molecule, the Potency [7] was “inactive”, the Potency [8] was “inactive” and the Potency [9] was “inactive”. The Potency [10] was “inactive”.
For `CC(C)(c1cc(Br)c(O)c(Br)c1)c1cc(Br)c(O)c(Br)c1`, the max response [1] was -17.7%, the Potency [2] was “inactive” and the Potency [3] was “inactive”. The Potency [4] was “inactive”, the Potency [5] was “inactive” and the Potency [6] was “inactive”. The Potency [7] was “inactive”, the Potency [8] was “inactive” and the Potency [9] was “inactive”. The Potency [10] was “inactive”.
In the case of `CC[N+](CC)(CC)Cc1ccccc1`, the max response [1] is reported as 3.38%, the Potency [2] is reported as “inactive” and the Potency [3] is reported as “inactive”. For the same molecule, the Potency [4] was “inactive”, the Potency [5] was “inactive” and the Potency [7] was “inactive”. The Potency [8] was “inactive”, the Potency [9] was “inactive” and the Potency [10] was “inactive”.
In the case of `CCCCCCCCCCCC(=O)N(CC)CC`, the max response [1] is reported as -24.4%, the Potency [2] is reported as “inactive” and the Potency [3] is reported as “inactive”. The Potency [4] was “inactive”, the Potency [5] was “inactive” and the Potency [6] was “inactive”. For the same molecule, the Potency [7] was “inactive”, the Potency [8] was “inactive” and the Potency [9] was “inactive”. For the same molecule, the Potency [10] was “inactive”.
With `CCCCCCCC(C)=O` the max response [1] was 0.179%, the Potency [2] was “inactive” and the Potency [3] was “inactive”. The Potency [4] was “inactive”, the Potency [5] was “inactive” and the Potency [6] was “inactive”. For the same molecule, the Potency [7] was “inactive”, the Potency [9] was “inactive” and the Potency [10] was “inactive”.
With `CCc1cccc(C)c1` the max response [1] was -0.877%, the Potency [2] was “inactive” and the Potency [3] was “inactive”. For the same molecule, the Potency [4] was “inactive”, the Potency [5] was “inactive” and the Potency [6] was “inactive”. The Potency [7] was “inactive”, the Potency [8] was “inactive” and the Potency [10] was “inactive”.
With `C=CCCCCCCC=C` the max response [1] was 0.211%, the Potency [2] was “inactive” and the Potency [3] was “inactive”. For the same molecule, the Potency [4] was “inactive”, the Potency [5] was “inactive” and the Potency [6] was “inactive”. For the same molecule, the Potency [7] was “inactive”, the Potency [8] was “inactive” and the Potency [9] was “inactive”. The Potency [10] was “inactive”.

From PubChem BioAssay (Tox21)
